Whole data set: some 81,000 sequences, median “one-hybrid fitness for binding NBS DNA” near -0.1, cut for the highest 2% near 0.36. For the sample, the highest values were picked, then their nearest neighbours and some sequences at random.
B1: Caulobacter ParB omega fusion; a variant is named by its letters at X, in order, B8GW30 (parent)
chain: MESVVVGEPGMSEGRRGLGRGLSALLGEVDAAPAQAPGEQLGGSREAPIEILQRNPDQPRRTFREEDLEDLSNSIREKGVLQPILVRPSPDTAGEYQIVAGERAWRAAQRAGLKTVPIMVRELDDLAVLEIGIIENVQRADLNVLEEALSYKVLMEKFERTQENIAQTIGKSXSHVANXMRLLXLPDEVQSYLVSGELTAXHARAIAAAADPVALAKQIIEGGLSVRETEALARKAPNLSAGKSKGGRPPRVKDTDTQALESDLSSVLGLDVSIDHRGSTGTLTITYATLEQLDDLCNRLTRGI

Variants of: B1
Experiment: one-hybrid fitness for binding NBS DNA (the Noc-binding site; scaled: cognate 1, non-cognate 0); higher = stronger binding
Conditions: with NBS DNA site
In short: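 Fitness is the rescaled log change in variant-to-wild-type read ratio, measured by Illumina sequencing of plasmids before and after bacterial one-hybrid selection. The scale puts cognate at 1 and non-cognate at 0. Selection of Caulobacter ParB libraries, four specificity codons randomised, took place in E. coli USO with a HIS3 reporter, site 19 bp from the promoter, over 48 hours at 37°C on M9-minus-histidine with 0.1 mM IPTG and 5 mM 3-AT.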

Row | Variant | one-hybrid fitness for binding NBS DNA
1 | GDTA | ≤ 0.2
2 | QVSR | 0.38
3 | QVYR | 0.306
4 | QVGP | ≤ 0.2
5 | QVAR | 0.384
6 | QVRR | 0.77
7 | QVAH | ≤ 0.2
8 | QVFR | 0.302
9 | QVGD | ≤ 0.2
10 | QVSD | ≤ 0.2
11 | QVGR | 0.426
12 | QVLR | 0.305
13 | QVSN | ≤ 0.2
14 | GHLS | ≤ 0.2
15 | CPPV | ≤ 0.2
16 | SSGL | ≤ 0.2
17 | QAQG | ≤ 0.2
18 | VSSH | ≤ 0.2
19 | ELVL | ≤ 0.2
20 | DGRA | ≤ 0.2
21 | PHAM | ≤ 0.2
22 | TTRG | ≤ 0.2
23 | QVHN | ≤ 0.2
24 | QVKG | ≤ 0.2
25 | QVHD | ≤ 0.2
26 | QVHR | 0.436

Row | Variant | one-hybrid fitness for binding NBS DNA
27 | QVVR | 0.285
28 | QVKR | 0.786
29 | SFPV | ≤ 0.2
30 | PNKV | ≤ 0.2
31 | CGYT | ≤ 0.2
32 | FDPN | ≤ 0.2
33 | SLHW | ≤ 0.2
34 | LCKR | 0.207
35 | LRDR | ≤ 0.2
36 | LRRR | 0.483
37 | LRYR | ≤ 0.2
38 | LRKR | 0.452
39 | LRVR | 0.207
40 | LRGN | ≤ 0.2
41 | TTRD | ≤ 0.2
42 | YFPL | ≤ 0.2
43 | PYKL | ≤ 0.2
44 | RHSN | ≤ 0.2
45 | RKSS | 0.544
46 | RHSP | ≤ 0.2
47 | RKSP | ≤ 0.2
48 | RLSS | 0.411
49 | RHSS | 0.438
50 | RFSS | 0.231
51 | RLSN | ≤ 0.2
52 | RPSS | ≤ 0.2

Row | Variant | one-hybrid fitness for binding NBS DNA
53 | RLSD | ≤ 0.2
54 | RCSS | 0.522
55 | RKSN | ≤ 0.2
56 | TAMR | ≤ 0.2
57 | PIWS | ≤ 0.2
58 | TISQ | ≤ 0.2
59 | GDNM | ≤ 0.2
60 | KDTE | ≤ 0.2
61 | EWSR | ≤ 0.2
62 | APCT | ≤ 0.2
63 | RASH | ≤ 0.2
64 | RASS | 0.421
65 | RMSD | ≤ 0.2
66 | RASN | ≤ 0.2
67 | RSSP | ≤ 0.2
68 | RMSH | ≤ 0.2
69 | RMSS | 0.439
70 | RSSD | ≤ 0.2
71 | RSSS | 0.437
72 | LPKA | ≤ 0.2
73 | QSPH | ≤ 0.2
74 | HLSL | ≤ 0.2
75 | NDNR | ≤ 0.2
76 | NAKL | ≤ 0.2
77 | QILN | ≤ 0.2
78 | TTWI | ≤ 0.2

Row | Variant | one-hybrid fitness for binding NBS DNA
79 | SQRH | ≤ 0.2
80 | QECR | ≤ 0.2
81 | QCCR | 0.599
82 | QPCR | ≤ 0.2
83 | QACH | ≤ 0.2
84 | QMCY | 0.212
85 | QMCM | ≤ 0.2
86 | QKCD | ≤ 0.2
87 | QACS | 0.272
88 | QACR | 0.447
89 | QKCR | 0.519
90 | QMCR | 0.509
91 | QKCM | ≤ 0.2
92 | SHHD | ≤ 0.2
93 | AWRT | ≤ 0.2
94 | FPKF | ≤ 0.2
95 | NPPH | ≤ 0.2
96 | KTTD | ≤ 0.2
97 | EIVG | ≤ 0.2
98 | PQLT | ≤ 0.2
99 | LLMK | ≤ 0.2
100 | QTCG | ≤ 0.2
101 | QHCR | 0.473
102 | QTCR | 0.679
103 | QTCF | ≤ 0.2
104 | QICR | 0.377

Row | Variant | one-hybrid fitness for binding NBS DNA
105 | QICS | 0.216
106 | QHCN | ≤ 0.2
107 | QSCN | ≤ 0.2
108 | QICG | ≤ 0.2
109 | QHCS | 0.279
110 | QSCR | 0.493
111 | QSCD | ≤ 0.2
112 | SPDS | ≤ 0.2
113 | SFYS | ≤ 0.2
114 | PAKH | ≤ 0.2
115 | GLKV | ≤ 0.2
116 | DMTR | ≤ 0.2
117 | PHDI | ≤ 0.2
118 | QCYR | 0.606
119 | QDRR | 0.275
120 | QGRR | 0.33
121 | QWYR | 0.201
122 | QSYR | 0.458
123 | QGYR | ≤ 0.2
124 | QSRR | 1
125 | QSYD | ≤ 0.2
126 | HTCT | ≤ 0.2
127 | HKQR | ≤ 0.2
128 | IERR | ≤ 0.2
129 | GCNT | ≤ 0.2
130 | VMRG | ≤ 0.2

Row | Variant | one-hybrid fitness for binding NBS DNA
131 | EMRQ | ≤ 0.2
132 | IITW | ≤ 0.2
133 | YLQI | ≤ 0.2
134 | KCMR | ≤ 0.2
135 | KCMT | ≤ 0.2
136 | DRMT | ≤ 0.2
137 | KRMT | 0.539
138 | KRMD | ≤ 0.2
139 | KRMR | 0.51
140 | KRMS | 0.396
141 | KSMR | ≤ 0.2
142 | KRMN | ≤ 0.2
143 | TALF | ≤ 0.2
144 | RINP | ≤ 0.2
145 | RANT | 0.496
146 | RTDT | 0.284
147 | RANP | ≤ 0.2
148 | RIDT | ≤ 0.2
149 | RTNN | ≤ 0.2
150 | RADT | ≤ 0.2
151 | RTNT | 0.636
152 | RSNN | ≤ 0.2
153 | RSDT | ≤ 0.2
154 | RINT | 0.554
155 | RSNT | 0.503
